Laboratory results reported in PubChem BioAssay (NCI).
Compounds without any hit were thinned out: in the full panel of roughly 83,000, 20% have a hit.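 The endpoint reported here, percent growth, reads 100 for growth as untreated, 0 for no net growth and -100 for all cells dead.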 Values without a mark were called inactive. Activity calls are given as the source filed them. The calls were made as follows: active = growth percent below 10; inactive = the rest.

Assays:
Test in all cases: NCI-60 one-dose screen, 48 h (100 = growth as untreated, 0 = no growth, -100 = all killed)
Settings in all cases: 10 µM unless noted
SR leukemia = system: SR leukemia
RPMI-8226 leukemia = system: RPMI-8226 leukemia
OVCAR-8 ovarian = system: OVCAR-8 ovarian
OVCAR-5 ovarian = system: OVCAR-5 ovarian
OVCAR-4 ovarian = system: OVCAR-4 ovarian
SK-OV-3 ovarian = system: SK-OV-3 ovarian
IGROV1 ovarian = system: IGROV1 ovarian
OVCAR-3 ovarian = system: OVCAR-3 ovarian
HS 578T breast = system: HS 578T breast
NCI/ADR-RES ovarian = system: NCI/ADR-RES ovarian

Row | SMILES | growth (SR leukemia) | growth (RPMI-8226 leukemia) | growth (OVCAR-8 ovarian) | growth (OVCAR-5 ovarian) | growth (OVCAR-4 ovarian) | growth (SK-OV-3 ovarian) | growth (IGROV1 ovarian) | growth (OVCAR-3 ovarian) | growth (HS 578T breast) | growth (NCI/ADR-RES ovarian)
1 | CC1(C)CC[C@]2(C(=O)O)CC[C@]3(C)C(=CCC4[C@@]5(C)C[C@@H](O)[C@@H]6OC(c7ccc(F)cc7)OC[C@@]6(C)C5CC[C@]43C)C2C1 (stereo not given in full) | 7.73% (active) | 9.02% (active) | 29.3% | 63.4% | 44% | 85.7% | 43.4% | 24% | 48.1% | 30.2%
2 | N/C(=N\c1nc2ccccc2s1)NC(=O)Nc1ccccc1Br | 12.1% | -0.145% (active) | -55.7% (active) | -17% (active) | -59.1% (active) | -6.97% (active) | 11.5% | -72.3% (active) | -5.34% (active) | -57.1% (active)
3 | Cn1cc(-c2cc3nc(-c4cn(C)c5ncccc45)cc(N)n3n2)c2ccccc21 | -28.8% (active) | -19.1% (active) | 10.2% | 48.9% | 3.01% (active) | 42.8% | 0.888% (active) | 6.85% (active) | -13% (active) | 31.2%
4 | CC12CC[C@@H]3[C@]4(C)COC(c5cn[nH]c5-c5cccc(Br)c5)O[C@@H]4CC[C@@]3(C)[C@@H]1CC(C1=CCOC1=O)O2 (stereo not given in full) | 28% | 13.2% | 31% | 76.8% | 25.4% | 53.8% | 48.7% | 40.6% | 51.5% | 25.3%
5 | O=C(Cn1c(/C=C/c2ccccc2)nc2ccccc2c1=O)Nc1ccccc1 | 80.3% | 90.2% | 44.4% | 96.1% | -0.268% (active) | 61.4% | 107% | 78.3% | 82.5% | 57.9%
6 | Cc1ccc(C2=NN(c3nc(-c4cc5ccccc5oc4=O)cs3)C(c3ccc(C)cc3)C2)cc1 (stereo not given) | 102% | 98.6% | 106% | 126% | 99.1% | 80.3% | 104% | 109% | 101% | 101%
7 | COc1ccc(-c2ccnc(SCc3cc4ccccc4[nH]c3=O)n2)cc1OC | 40.3% | 45% | 0.24% (active) | -41% (active) | -2.39% (active) | -69.7% (active) | 10.9% | 20.7% | -23.6% (active) | -40.7% (active)
8 | O=C(NN1C(=O)/C(=C/C=C/c2ccc([N+](=O)[O-])o2)SC1=S)c1cccc(O)c1 | 2.86% (active) | -10.1% (active) | -80.3% (active) | -98.5% (active) | -100% (active) | -80.9% (active) | -97.9% (active) | -100% (active) | -14.6% (active) | -32.1% (active)
9 | CCN(CC)c1ccnc(CNCCSC(c2ccccc2)(c2ccccc2)c2ccc(OC)cc2)c1 | -49.4% (active) | -55.9% (active) | -78.6% (active) | -11.9% (active) | 14.1% | -8.81% (active) | -2.91% (active) | -43% (active) | -33.2% (active) | -64.5% (active)
10 | O=S(=O)(Nc1cccc(-n2cnc3cc(-c4ccc(O)cc4)ccc32)c1)C1CC1 | 13.2% | 23.9% | 19.8% | 47.1% | 48.3% | 35.6% | 35.3% | 2.82% (active) | -20.1% (active) | 25.1%
11 | Cn1cc(-c2nc(N)nnc2-c2c[nH]c3ccc(Br)cc23)c2cc(Br)cnc21 | -17.2% (active) | -12% (active) | 1.57% (active) | 21.8% | 32.8% | 9.61% (active) | 14.2% | 0.628% (active) | 30.2% | 12.5%
12 | CC(/C=C1\SC(=S)N(CCCC(=O)NC(CC(C)C)C(=O)O)C1=O)=C\c1ccccc1 (stereo not given) | 101% | 77.6% | 87.5% | 111% | 99.8% | 106% | 109% | 91.3% | 97.5% | 94.1%
13 | COc1cc2c3c(n(CCCN4CCC[C@@H]4CO)c(=O)c2cc1OC)-c1cc2c(cc1C3=O)OCO2 | -25.5% (active) | -28.4% (active) | -76.8% (active) | -98.7% (active) | -82.2% (active) | 27.1% | -88.9% (active) | -94.4% (active) | -6.35% (active) | -67.4% (active)
